Data on four molecules can be found in PubChem BioAssay.

A short description of assay [1]: yeast 75Q aggregation reduction – 75Q-TubU reporter (AID 1593). Particulars: Yeast 75Q polyglutamine aggregation reporter.
Assay [2] is described as follows: blockers of cytochrome c efflux from mitochondria – biochemical, purified mitochondria (AID 1603).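 Note: mouse liver mitochondria challenged with calcium chloride; signal normalized to the plate average as 100%.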 Conditions: stronger effect = lower value.
The nature of assay [3]: polyglutamine aggregate formation blockers (AID 1604). Particulars: polyglutamine-induced protein aggregation inhibition assay; stronger effect = higher value; tested at 2.5 µM.
Assay [4] is described as follows: P. berghei load reduction in hepatocytes – cell-based, HepG2, luciferase luminescence, HepG2 viability, primary screen (AID 624349; in the data active = parasite load remaining mostly below about 12%, no sharp cut-off; inactive = mostly above about 10%;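 note: 100% = mean of DMSO negative control wells on the same plate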). Conditions: P. berghei liver stage in HepG2, luciferase luminescence, concentration not given here; parasite load remaining: stronger effect = lower value; viability: measured here: HepG2 viability without parasites.
Assay [5] in a line: Wnt pathway potentiators raising nuclear beta-catenin – imaging, WNT3A-conditioned medium, mouse C2C12, NPC library, primary screen (AID 1117326; in the data active = nuclear beta-catenin stimulation mostly above about 4.2%, no sharp cut-off; inactive = mostly below about 10%). Conditions: stronger effect = higher value.
The nature of assay [6]: stimulators of insulin release from INS-1E, primary screen, cell-based, 5 mM glucose, NPC library (AID 1117329;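 active = compound raises insulin release from rat beta cells at 5 mM glucose, no numeric limit stated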). Particulars: rat INS-1E insulin secretion, at 10 µM, stronger effect = higher value.
The nature of assay [7]: growth inhibition of GSK3B-pretreated HCT116 cells – cell-based, CellTiter-Glo, 0.2 to 20 µM (AID 1117336;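 active = compounds lowering colon cancer cell viability after pretreatment blocking the GSK3B kinase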). Conditions: HCT116 viability after GSK3B inhibitor, at 20 µM, stronger effect = higher value. For orientation: ATP-based viability assays read luminescence as a measure of living cells.
The nature of assay [8]: inhibition of endothelial tube formation, primary screen, imaging, VEGF stimulated, CD31 staining, tube area, NPC library (AID 1117340;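 active = compound that reduces growth-factor-driven endothelial tube area in a mixed cell culture, no cutoff stated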). Conditions: VEGF-stimulated ADSC/ECFC co-culture, at 10 µM, stronger effect = higher value.
Assay [9] can be described thus: GLP1 release stimulators, primary, NCI-H716, NPC library (AID 1117341;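 active = compound raises GLP1 secretion from the human gut endocrine cells, with no numeric limit stated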). Conditions: NCI-H716 cells, at 10 µM, stronger effect = higher value.
Assay [10] is described as follows: HCT116 colon cancer cell growth inhibition, primary screen, CellTiter-Glo luminescence, NPC library (AID 1117342;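 active = compounds that lower survival of HCT116 colon cancer cells in the luminescence readout, no numeric limit stated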). Conditions: at 20 µM (top of the series).
The nature of assay [11]: reduced SW480 viability measured with CellTiter-Glo, NPC library, primary (AID 1117343;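 active = compounds that lower viability of the colon cancer cells in the luminescence readout, with no numeric limit stated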). Conditions: CellTiter-Glo luminescence; at 20 µM (top of the series).
A short description of assay [12]: NPC library primary testing for decreased DLD-1 cell viability via CellTiter-Glo (AID 1117346;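 active = compounds that lower survival of DLD-1 colon cancer cells in the luminescence readout, no cutoff given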). Particulars: DLD-1 viability, CellTiter-Glo luminescence; at 20 µM (top of the series).
Assay [13] deals with 6-phosphogluconate dehydrogenase, decarboxylating (Homo sapiens) (UniProt P52209). Nature of the assay: inhibition of human phosphogluconate dehydrogenase – biochemical, recombinant enzyme, NADPH absorbance, primary screen (AID 1159550;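 active = at least 20% inhibition of 6-phosphogluconate dehydrogenase activity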). Conditions: recombinant 6PGD, NADPH absorbance 341 nm; at 10 µM; stronger effect = higher value.
Assay [14] can be described thus: EMT-state selective cytotoxicity in co-culture – imaging, PC-3E GFP, TEM4-18 mCherry, primary screen (AID 1345086;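 active = compounds killing one labelled cell type while sparing the other, by normalised counts and ratio limits, not self-fluorescent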;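 for all read-outs here: cells exposed to compound for 72 h before imaging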;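 for red/green cell ratio (normalised): normalised mesenchymal count divided by normalised epithelial count so high means epithelial killing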). Particulars: PC-3E GFP / TEM4-18 mCherry co-culture, imaging cell counts, at 1 µM; for red/green cell ratio (normalised): actives lie on both sides.
The subject of assay [15] is Aerobactin synthetase IucA (Klebsiella pneumoniae hvKP1). The assay is described as follows: IucA enzyme inhibition, primary screen, biochemical, Spectrum library (AID 1346200; call rule not given here;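 note: 100% = wells without compound and 0% = wells lacking enzyme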). Particulars: malachite green pyrophosphate, A620, at 8 µM, stronger effect = lower value.
A short description of assay [16]: viability loss with induced miR-34 in A549 – imaging, A549 dox-inducible miR-34, nuclei and caspase counts, primary screen (AID 1347080). Conditions: A549 miR-34 inducible, Hoechst nuclei count, 48 h.
In assay [17] the target is NAD(+) hydrolase SARM1 (Homo sapiens) (UniProt Q6SZW1). Nature of the assay: blocking NAD cleavage by SARM1 SAM-TIR – cell lysate, NAD-Glo luminescence (AID 1508614;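 active = compound whose remaining NAD level is above about 45 nM, limit read from the data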;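 note: higher remaining NAD means stronger inhibition of SARM1 NADase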). Particulars: SAM-TIR HEK293T lysate NADase, at 1 µM, stronger effect = higher value.
For assay [18], the target named is Mitogen-activated protein kinase 7 (Homo sapiens) (UniProt Q13164). Nature of the assay: Gal4-ERK5 driven luciferase induction – cell-based, HTS, primary screen (AID 1508626;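 active = luciferase signal above three times the same-plate solvent-only control wells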;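 note: luciferase driven by Gal4-ERK5 fusion binding five Gal4 sites before minimal TATA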). Conditions: HeLa Gal4-ERK5 transactivation, 18 h, at 5 µM, stronger effect = higher value.
Assay [19] in a line: MELAS cybrid and Rieske KO viability enhancers – cell-based, MELAS cybrids, Rieske KO mouse fibroblasts, CellTiter-Glo, primary screen (AID 1508586;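 active = mean z-score across replicates of 1.96 or higher in either the MELAS or the Rieske mutant cell line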;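 note: z relative to plate mean and SD of compound and empty wells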). Particulars: low glucose.
Assay [20] is described as follows: galactose survival enhancers in mitochondrial complex I cybrids – cell-based, galactose medium, ATP luminescence, primary screen (AID 1645843;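 active = z-score of at least 1.8 in each of two replicates, scored against plate mean and spread of sample wells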;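 note: positive z means more ATP and so rescue of galactose-driven cybrid death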). Particulars: complex I mutant cybrid cells, 72 h, stronger effect = higher value.
Setting [21] is: measured here: epithelial PC-3E GFP cell survival.
The mark [22] stands for this setting: measured here: mesenchymal TEM4-18 mCherry cell survival.
Setting [23] is: measured here: relative caspase fold change +Dox/-Dox.
Setting [24] is: measured here: total cells with miR-34 induction, stronger effect = lower value.
The mark [25] stands for this setting: measured here: total cells without miR-34 induction.
The mark [26] stands for this setting: MELAS cybrid survival, CellTiter-Glo 48 h, stronger effect = higher value.
Setting [27] is: Rieske KO mouse fibroblast survival, CellTiter-Glo 72 h.

Values joined by “and” are separate entries in the source; they are usually repeats but may differ in a detail not shown here. Identical values can stand only once. Active and inactive are the calls of the source.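 Rule for the calls, unless noted: active = compounds whose cell count with miR-34 switched on is under 0.7 times the count with it off; inactive = the rest.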

Sequence of NAD(+) hydrolase SARM1 (Homo sapiens) (Q6SZW1 whole entry, looked up, the tested form may be a part): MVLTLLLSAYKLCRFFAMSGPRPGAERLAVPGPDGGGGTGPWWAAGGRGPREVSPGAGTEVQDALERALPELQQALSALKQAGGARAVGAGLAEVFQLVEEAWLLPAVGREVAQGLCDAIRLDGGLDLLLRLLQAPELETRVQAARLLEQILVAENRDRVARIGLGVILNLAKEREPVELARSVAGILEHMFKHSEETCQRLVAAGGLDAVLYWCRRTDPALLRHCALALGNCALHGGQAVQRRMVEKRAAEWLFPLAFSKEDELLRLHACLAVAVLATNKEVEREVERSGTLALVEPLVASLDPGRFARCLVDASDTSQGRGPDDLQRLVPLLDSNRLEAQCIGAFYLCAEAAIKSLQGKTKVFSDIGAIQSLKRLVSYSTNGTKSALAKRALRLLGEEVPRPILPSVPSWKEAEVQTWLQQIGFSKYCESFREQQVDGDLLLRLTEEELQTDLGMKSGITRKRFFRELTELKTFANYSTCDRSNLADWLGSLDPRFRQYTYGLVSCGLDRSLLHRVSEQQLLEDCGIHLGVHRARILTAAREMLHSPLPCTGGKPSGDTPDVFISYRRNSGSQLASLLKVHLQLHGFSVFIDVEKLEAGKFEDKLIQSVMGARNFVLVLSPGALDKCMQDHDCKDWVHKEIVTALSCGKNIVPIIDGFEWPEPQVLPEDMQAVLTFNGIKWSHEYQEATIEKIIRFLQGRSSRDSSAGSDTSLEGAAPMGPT
Sequence of Mitogen-activated protein kinase 7 (Homo sapiens) (Q13164 whole entry, looked up, the tested form may be a part): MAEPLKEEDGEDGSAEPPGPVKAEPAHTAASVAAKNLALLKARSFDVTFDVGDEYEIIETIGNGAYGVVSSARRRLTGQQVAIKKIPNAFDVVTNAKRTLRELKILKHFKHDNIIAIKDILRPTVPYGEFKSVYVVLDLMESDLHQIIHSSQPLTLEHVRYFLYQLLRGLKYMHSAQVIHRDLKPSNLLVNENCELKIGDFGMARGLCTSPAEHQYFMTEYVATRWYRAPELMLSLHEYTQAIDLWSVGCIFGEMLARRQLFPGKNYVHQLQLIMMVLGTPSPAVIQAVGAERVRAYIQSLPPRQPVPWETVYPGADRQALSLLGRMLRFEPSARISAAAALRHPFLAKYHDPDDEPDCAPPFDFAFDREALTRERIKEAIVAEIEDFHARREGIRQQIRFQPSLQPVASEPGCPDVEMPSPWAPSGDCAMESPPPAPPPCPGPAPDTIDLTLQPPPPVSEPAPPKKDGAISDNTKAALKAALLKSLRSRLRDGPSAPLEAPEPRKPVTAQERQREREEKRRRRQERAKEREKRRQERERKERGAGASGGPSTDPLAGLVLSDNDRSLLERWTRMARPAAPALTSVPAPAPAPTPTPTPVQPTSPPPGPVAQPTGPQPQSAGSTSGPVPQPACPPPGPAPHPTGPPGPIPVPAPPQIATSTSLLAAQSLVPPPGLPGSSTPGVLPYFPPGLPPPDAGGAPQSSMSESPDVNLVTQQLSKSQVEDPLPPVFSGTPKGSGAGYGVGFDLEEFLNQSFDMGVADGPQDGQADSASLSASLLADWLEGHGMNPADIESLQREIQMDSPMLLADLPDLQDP
Sequence of 6-phosphogluconate dehydrogenase, decarboxylating (Homo sapiens) (P52209 whole entry, looked up): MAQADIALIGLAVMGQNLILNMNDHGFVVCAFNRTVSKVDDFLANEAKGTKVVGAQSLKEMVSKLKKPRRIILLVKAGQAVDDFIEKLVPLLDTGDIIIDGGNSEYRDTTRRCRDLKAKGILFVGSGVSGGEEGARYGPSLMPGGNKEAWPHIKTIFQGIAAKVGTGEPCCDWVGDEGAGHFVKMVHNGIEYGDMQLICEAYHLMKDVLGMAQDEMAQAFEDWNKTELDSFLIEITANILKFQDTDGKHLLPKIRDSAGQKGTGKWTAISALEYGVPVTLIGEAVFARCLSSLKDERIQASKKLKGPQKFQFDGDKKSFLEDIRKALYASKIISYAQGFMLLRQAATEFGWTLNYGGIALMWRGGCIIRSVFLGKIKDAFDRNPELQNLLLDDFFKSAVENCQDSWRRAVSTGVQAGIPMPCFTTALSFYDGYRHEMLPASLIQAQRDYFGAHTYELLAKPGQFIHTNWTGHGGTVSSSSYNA

For the molecule `NCCc1cc(O)c(O)cc1O`, the score in assay [1] amounted to 1.88. Moreover, the cytochrome c release ratio in assay [2] amounted to 0.92. This molecule also showed an inhibition of aggregation in assay [3] of 55.6%. The parasite load remaining in assay [4] was 70% (inactive) and 42.8% (inactive). Also, the viability in assay [4] is 70% and 87.6%. Besides, the nuclear beta-catenin stimulation in assay [5] (at 10 µM) was 2.4% (inactive); in assay [5] (stimulation, at 2 µM), 2.4%. Moreover, the insulin secretion stimulation in assay [6] is 1.2% (inactive). In addition, the viability decrease in assay [7] is -22.3% (inactive). For the same molecule, the tube area decrease in assay [8] was 18.6% (inactive). In addition, in assay [9], the GLP1 secretion stimulation is -8.1% (inactive). In addition, the inhibition of viability in assay [10] was 15.3% (inactive). Besides, the viability decrease (inhibition) is 142% (active) in [11] and 78.2% (active) in assay [12]. Further, in assay [13], the inhibition was 13% (inactive). The red/green cell ratio (normalised) in [14] is 1.14 (inactive). The figures for the normalised cell number in [14] (setting [21]) and in assay [14] (setting [22]) were 1.02 and 1.17, respectively. Further, the activity remaining in assay [15] is 78.8% (inactive). For the same molecule, the fold change in assay [16] (stronger effect = lower value) was 0.838 (inactive); in assay [16] (setting [23]) it was 0.786. Further, the cell count was 10500 in assay [16] (setting [24]) and 12600 in [16] (setting [25]). For the same molecule, the remaining NAD in assay [17] is 10 nM (inactive). The luciferase signal in [18] was 156 AU (inactive).

In the case of `CC[C@@H](CO)NC(=O)[C@@H]1C=C2c3cccc4c3c(cn4C)C[C@H]2N(C)C1`, the nuclear beta-catenin stimulation was 3.3% (inactive) in assay [5] (at 10 µM) and 1.1% in [5] (stimulation, at 2 µM). Besides, in [6], the insulin secretion stimulation was 2.6% (inactive). Moreover, the viability decrease in assay [7] was 1% (inactive). For the same molecule, the tube area decrease in assay [8] is -1.8% (inactive). For the same molecule, the GLP1 secretion stimulation in [9] was 0.1% (inactive). Further, in assay [10], the inhibition of viability is 9.4% (inactive). For the same molecule, the values for the viability decrease (inhibition) in assay [11] and in assay [12] were 16% (inactive) and 5.6% (inactive), respectively. The red/green cell ratio (normalised) in [14] is 0.99 (inactive). Besides, the normalised cell number was 0.96 in assay [14] (setting [21]) and 0.95 in assay [14] (setting [22]). Further, the z-score was -0.563 (inactive) in [19] (setting [26]); -1.27 in assay [19] (setting [27]); 0.19 (inactive) and -0.69 (inactive) and -0.15 (inactive) in assay [20]. In addition, the remaining NAD in assay [17] is 10 nM (inactive).

With `CN1CCN(C(=O)O[C@H]2c3nccnc3C(=O)N2c2ccc(Cl)cn2)CC1`, the parasite load remaining in [4] was 62.4% (inactive). This molecule also yielded a viability in assay [4] of 93.7%. In addition, the nuclear beta-catenin stimulation is -0.9% (inactive) in assay [5] (at 10 µM) and -0.8% in assay [5] (stimulation, at 2 µM). Moreover, in assay [6], the insulin secretion stimulation was 2.3% (inactive). The viability decrease in assay [7] was 2.2% (inactive). For the same molecule, the tube area decrease in [8] is -7.8% (inactive). The GLP1 secretion stimulation in [9] is -0.8% (inactive). Besides, in [10], the inhibition of viability is -1.1% (inactive). Also, the viability decrease (inhibition) in [11] was 5.5% (inactive); in assay [12], -2.6% (inactive). The red/green cell ratio (normalised) in assay [14] is 0.85 (inactive). Besides, the normalised cell number in assay [14] (setting [21]) is 1.07; in assay [14] (setting [22]), 0.91. In addition, the activity remaining in assay [15] was 110% (inactive). The fold change was 0.943 (inactive) and 0.981 (inactive) in [16] (stronger effect = lower value); 1.01 and 4.25 in [16] (setting [23]). In addition, the cell count was 9050 and 10100 in [16] (setting [24]); 9590 and 10300 in assay [16] (setting [25]). In addition, the remaining NAD in assay [17] is 10 nM (inactive). For the same molecule, the luciferase signal in [18] is 40 AU (inactive). In addition, the z-score in [20] is 0.52 (inactive).

In the case of `CNCC(=O)c1ccc(O)c(O)c1`, the nuclear beta-catenin stimulation in assay [5] (at 10 µM) is -2.8% (inactive); in [5] (stimulation, at 2 µM), -1.5%. The insulin secretion stimulation in assay [6] was -0.7% (inactive). The viability decrease in assay [7] is 44.4% (inactive). Besides, the tube area decrease in assay [8] was -23.7% (inactive). In assay [9], the GLP1 secretion stimulation was -4.7% (inactive). Moreover, the inhibition of viability in assay [10] is 20.7% (inactive). The viability decrease (inhibition) in assay [11] was 24.3% (inactive); in assay [12] it was 19.2% (inactive). Besides, in assay [14] (counts scaled to control wells, 1 = unselective), the red/green cell ratio (normalised) is 1.24 (inactive). The normalised cell number in assay [14] (setting [21]) worked out at 1.18; in assay [14] (setting [22]), 1.47. Moreover, the fold change in assay [16] (stronger effect = lower value) is 0.925 (inactive) and 0.971 (inactive); in assay [16] (setting [23]) it was 0.648 and 0.466. Moreover, the cell count in [16] (setting [24]) is 6760 and 7680; in assay [16] (setting [25]), 7310 and 7920. Also, the z-score in assay [19] (setting [26]) is -0.0398 (inactive); in assay [19] (setting [27]), -0.269. Moreover, in [17], the remaining NAD is 10 nM (inactive).

The term viability denotes the share of living cells, or the viability signal relative to a control. The inhibition is the relative decrease from the control value, in per cent.
